High-throughput results as filed in PubChem.
ELG1 DNA repair – ELG1-dependent DNA repair inhibition; HEK293T ELG1-luciferase reporter, luminescence, 16 h; DNA damage induced by 5-fluorouridine; Potency, µM (highest dose often 46.1 µM), for the others: top-dose activity change, negative = inhibition, actives largely listed as inhibitors; hit rate 2.3% among 330,000; also: nearly all actives have a fitted effect of over 55% in size
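Quantitative HTS, concentration-response format. 2,000 cells/well co-treated with 5-fluorouridine and compound, 16 hr in 5% CO2 at 37 °C; ONE-Glo luminescence read after 30 min.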
DT40 TDP1 CPT – DT40-hTDP1 cell growth loss with CPT | chicken DT40 Tdp1-/-;hTDP1 cells + 20 nM CPT, ATP luminescence, 48 h | Potency, µM (doses to about 46.2 µM), inactives show at the top dose activity change, negative = growth inhibition, hits mostly inhibitors | hit rate 12% among 420,000; also: nearly all actives have a fitted effect of over 55% in size
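Cell growth measured by CellTiter-Glo luminescence after a minimum 48 h, 37 C compound exposure with 20 nM CPT in Tdp1-knockout DT40 cells stably expressing hTDP1, seeded 400/well; qHTS titration format.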
VP16 counter – inhibits Gal4-VP16 luciferase reporter, ROR gamma counter-screen. Drosophila S2 Gal4-VP16 UAS-luciferase, luminescence, 20 h. Potency, µM (doses to about 53.6 µM), inactives show at the top dose activity, negative = inhibition, usual class: inhibitors. hit rate 3.5% among 310,000;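 also: Gal4-VP16 expression switched on by copper sulfate through the metallothionein promoter; nearly all actives have a fitted effect of over 50% in size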
DT40 TDP1 no CPT – qHTS for Inhibitors of human tyrosyl-DNA phosphodiesterase 1 (TDP1): qHTS in cells in absence of CPT; DT40 Tdp1-/- hTDP1 cells, no CPT, ATP luminescence, 48 h; Potency, µM (top dose mostly 46.2 µM), inactives show at the highest dose activity change, negative = growth inhibition, usual class: inhibitors; hit rate 15% among 420,000; AID 686978, 2013; also: nearly all actives have a fitted effect of over 55% in size
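No-CPT arm: Tdp1-/-;hTDP1 DT40 cells (400/well) plus compounds, incubated ≥48 hr at 37 °C. Readout CellTiter-Glo luminescence.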
RORg inh – blocks mouse ROR gamma transcriptional activity; P51450; Drosophila S2 Gal4-RORgamma UAS-luciferase reporter, 20 h; Potency, µM (top dose mostly 53.6 µM), for the others: at the top dose activity change, negative = inhibition, most hits filed as inhibitors; hit rate 5.4% among 310,000; also: nearly all actives have a fitted effect of over 60% in size
Target sequence (P51450 whole entry, looked up, the tested form may be a part): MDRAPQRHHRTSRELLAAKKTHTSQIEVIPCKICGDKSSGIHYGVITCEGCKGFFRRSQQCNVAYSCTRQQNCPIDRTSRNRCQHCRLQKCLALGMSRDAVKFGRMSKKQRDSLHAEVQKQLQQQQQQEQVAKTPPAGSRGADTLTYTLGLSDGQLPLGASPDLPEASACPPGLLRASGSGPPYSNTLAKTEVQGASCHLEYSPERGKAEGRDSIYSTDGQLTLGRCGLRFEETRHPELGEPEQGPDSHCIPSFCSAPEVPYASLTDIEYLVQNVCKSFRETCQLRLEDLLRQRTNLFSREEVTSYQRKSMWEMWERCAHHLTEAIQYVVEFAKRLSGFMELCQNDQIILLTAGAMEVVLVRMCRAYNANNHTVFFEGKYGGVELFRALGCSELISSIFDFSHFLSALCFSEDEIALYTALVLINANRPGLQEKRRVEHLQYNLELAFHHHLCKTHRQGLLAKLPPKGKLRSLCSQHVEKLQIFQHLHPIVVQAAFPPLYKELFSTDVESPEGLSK
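A Gal4/UAS one-hybrid system in insect cells: metallothionein-promoter Gal4–ROR gamma fusion plus Photinus luciferase reporter. Copper sulfate 700 uM final, 20 hr ambient incubation, luminescent detection after 10 min with reagent.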
ALOX12 inh – blocks human arachidonate 12S-lipoxygenase; P18054; purified 12hLO, xylenol orange hydroperoxide absorbance; Potency, µM (doses to about 108 µM), without a hit: at the top dose activity change, negative = inhibition, most hits filed as inhibitors; hit rate 1.1% among 580,000
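Purified human 12hLO (150 nM final) in 25 mM Hepes, 0.01% Triton X-100, pH 7.0 was preincubated 15 min at room temperature with compound. Then 40 uM arachidonic acid was added, 30 min. Hydroperoxide was read by Fe-XO absorbance ratio 573/405 nm.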
The depositor's hits bear a star; [ ] = dose if it differs, or a comment. A selection: hits, their analogues and other compounds. The true share with any hit is near 15%. Calls follow the shape of the dose curve; as a rule, active = well fitted curve in the direction sought with a large enough effect; inconclusive = small, poorly fitted or top-dose-only effect, or another doubt; inactive = no such curve, though single readings can be large; an effect the other way counts as inactive or inconclusive. % is scaled to controls: 0 for no effect and ±100 for the full control effect; potency is read from the fitted curve at half-maximal effect.

Nn1c(SCc2ncc(-c3ccccc3)o2)nnc1-c1ccccc1F was read as ALOX12 inh 6.3µM*.
For CC(C)C[C@H]1CNC(=S)N1CC1CCCN1C[C@H](CC(C)C)N1C[C@H](Cc2ccc(O)cc2)N(CC2CCCCCC2)C1=S (some centres not stated) the results were DT40 TDP1 CPT 23µM*, DT40 TDP1 no CPT 18µM* and ALOX12 inh inconclusive.
Cc1ccc(NC(=O)c2ncc(Cl)c(Cl)c2Cl)cc1C was read as ELG1 DNA repair inconclusive, DT40 TDP1 CPT inconclusive, VP16 counter inconclusive, DT40 TDP1 no CPT inconclusive, RORg inh -1% and ALOX12 inh -2%.
`O=c1c2ccccc2nc(/C=C/c2cccc3ccccc23)n1-c1ccc(F)cc1F` gave DT40 TDP1 CPT 23µM*, DT40 TDP1 no CPT inconclusive and ALOX12 inh inconclusive.
O=C1CSc2ccc(C(=O)NOCc3ccccc3)cc2N1 was read as ALOX12 inh -15%.
`CCOc1ccc(CCNC(=O)Cn2ccc3cc(S(=O)(=O)N4CCCCCC4)ccc32)cc1` gave DT40 TDP1 CPT 21µM*, DT40 TDP1 no CPT 13µM* and ALOX12 inh -20%.
`O=C(N/N=C/c1ccccn1)c1sc2ccccc2c1Cl` gave ELG1 DNA repair inconclusive, DT40 TDP1 CPT 16µM*, VP16 counter 3.2µM*, DT40 TDP1 no CPT 13µM*, RORg inh 2.8µM* and ALOX12 inh inactive.
For Cc1cc(C)cc(NC(=O)C2CCCN(c3nnc(-n4c(C)ccc4C)s3)C2)c1 (configuration not stated) the results were DT40 TDP1 CPT 26µM*, DT40 TDP1 no CPT inconclusive and ALOX12 inh -18%.
`CCOc1ccc(/C=C2\SC(N3CCc4ccccc4C3)=NC2=O)cc1` gave ELG1 DNA repair -17%, DT40 TDP1 CPT 29µM*, VP16 counter -17%, DT40 TDP1 no CPT 21µM*, RORg inh inconclusive and ALOX12 inh -22%.
For Cc1ccc(C2Cn3nnc(-c4noc(CCc5ccccc5)n4)c3CO2)cc1 (configuration not stated) the results were ALOX12 inh -6%.
For COC(=O)c1c(-c2ccc3ccccc3c2)csc1NC(=O)Cc1ccc(OC)c(OC)c1 the results were ELG1 DNA repair inconclusive, DT40 TDP1 CPT -74%, VP16 counter inconclusive, DT40 TDP1 no CPT 13µM*, RORg inh inconclusive and ALOX12 inh inconclusive.
For COc1cc(CN(C(=O)COc2ccc(C)c(C)c2)c2ccccn2)cc(OC)c1OC the results were DT40 TDP1 CPT 7.3µM*, DT40 TDP1 no CPT 8.2µM* and ALOX12 inh 2%.
For COc1cccc(Cn2c(=O)c(-c3ccc(Cl)cc3)nc3cnc(N4CCNCC4)nc32)c1 the results were DT40 TDP1 CPT 5.8µM*, VP16 counter inconclusive, DT40 TDP1 no CPT 5.8µM*, RORg inh inconclusive and ALOX12 inh -24%.
`CN(C)c1nc(OCCNC(=O)Nc2ccccc2)nc(N(C)C)n1` gave ELG1 DNA repair -12%, DT40 TDP1 CPT -5%, VP16 counter 0%, DT40 TDP1 no CPT -22%, RORg inh 23% and ALOX12 inh 0%.
Screening COc1ccc(NC(=O)[C@H](Cc2ccccc2)N2Cc3ccccc3C2=O)cc1OC returned DT40 TDP1 CPT -7%, DT40 TDP1 no CPT -17% and ALOX12 inh 0%.
For CCOc1ccc(C(=O)NCc2coc(-c3cccs3)n2)cc1 the results were ALOX12 inh 5%.
For Cc1[nH]c2ccccc2c1C(=O)C(=O)N1CC=C(c2ccccc2)CC1 the results were ELG1 DNA repair inconclusive, DT40 TDP1 CPT 15µM*, VP16 counter 3%, DT40 TDP1 no CPT 23µM*, RORg inh 19% and ALOX12 inh 16%.
Screening C/C(Cn1nnc([N+](=O)[O-])n1)=N\NC(=O)c1ccc(O)cc1O returned ELG1 DNA repair 11%, DT40 TDP1 CPT inconclusive, VP16 counter 2.8µM*, DT40 TDP1 no CPT inconclusive, RORg inh 0.5µM* and ALOX12 inh 21%.
For Cc1cccc(-n2ncc(C(=O)N3CCN(c4ccc(C)cc4C)CC3)c2C2CCN(C(=O)OC(C)(C)C)CC2)c1 the results were DT40 TDP1 CPT inconclusive, DT40 TDP1 no CPT -19% and ALOX12 inh -14%.
For COc1ccc(OC)c(-n2c(=O)c(C#N)cc3c(=O)n4cccc(C)c4nc32)c1 the results were ALOX12 inh -17%.
`CC(=O)Nc1ccc(S(=O)(=O)N[C@H]2CO[C@H]3[C@@H]2OC[C@@H]3n2nnnc2-c2ccc3c(c2)OCO3)cc1` gave ALOX12 inh 36%.
For COc1cc2c(c(OC)c1OC)-c1c(cc3c(c1OC)OCO3)C[C@H](C)[C@@](C)(O)C2 the results were ELG1 DNA repair 1%, DT40 TDP1 CPT -16%, VP16 counter 2%, DT40 TDP1 no CPT -19%, RORg inh 3% and ALOX12 inh 5%.
For Cc1cc(=O)oc2cc(OCC(=O)N(C)C3(C#N)CCCCC3)ccc12 the results were ALOX12 inh 4%.
`CC(C)NC(=O)CSc1ccc2c(c1)OCCO2` gave ALOX12 inh 3%.
COc1ccc(-c2cc(-c3c(O)c(OC)c4occc4c3OC)[nH]n2)cc1 was read as ELG1 DNA repair -5%, DT40 TDP1 CPT 5.8µM*, VP16 counter inconclusive, DT40 TDP1 no CPT 5.8µM*, RORg inh inconclusive and ALOX12 inh inconclusive.
COc1cc(C(c2nnnn2C(C)(C)C)N2CCN(c3nc4ccccc4s3)CC2)ccc1O (configuration not stated) was read as ELG1 DNA repair 14%, DT40 TDP1 CPT 15µM*, VP16 counter -28%, DT40 TDP1 no CPT 12µM*, RORg inh -6%[10 µM] and ALOX12 inh 0%.
`CCO[C@H]1OC(C(=O)NCc2nc3ccccc3[nH]2)=C[C@@H](c2ccc(C(F)(F)F)cc2)[C@@H]1CCCO` gave ELG1 DNA repair -20%, DT40 TDP1 CPT inconclusive, VP16 counter 0%, DT40 TDP1 no CPT 16µM*, RORg inh 18% and ALOX12 inh -2%.
Screening CCCCCn1c(CCNC(=O)CCC)nc2ccccc21 returned ELG1 DNA repair 3%, DT40 TDP1 CPT inconclusive, VP16 counter -5%, DT40 TDP1 no CPT 16µM*, RORg inh -20% and ALOX12 inh 14%[57.4 µM].
CC(C(=O)NCc1cccc(F)c1)C1CCOCC1 (configuration not stated) was read as ALOX12 inh -2%.
